Assay outcomes as filed in PubChem BioAssay.
The list is not random: actives were taken first. Their share in the collection is about 5.4%.
CSC inhib: cancer stem cell inhibition. inhibition, % at 7.5 µM. 300,000 tested, 1.1% active. AID 2717. cancer stem cell-like cells viability, luminescence; in the data active = inhibition above about 75%; inconclusive = no clear call, values can overlap the other calls; tested in HMLE shEcad cells
Beta cell apopt: blocks beta cell apoptosis | INS-1E cytokine-induced death, ATP luminescence, 48 h; percent of positive-control rescue, neutral wells zero | protection from apoptosis, % (no concentration beside the values) | 300,000 tested, 0.8% active;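 active = Every replicate reaches about 75%, or at least half do and their mean reaches it too, limit read from the data; inconclusive = At least half of replicates reach the limit but their mean does not; inactive = Under half of replicates reach the limit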;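 also: 0% = cytokine-treated negative control wells and 100% = positive control rescue; higher means more ATP so stronger rescue from cytokine killing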
Mdm2 MdmX PPI: disrupts the human Mdm2-MdmX interaction | 330,000 tested, 3% active | O15151+Q00987 | AID 485346 | inhibition, % at 8 µM | SaOS-2 split-luciferase Mdm2/MdmX complementation, luminescence;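 active = inhibition of at least 50% at 8 µM in the primary screen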
MPTP inh: permeability transition pore inhibition | AID 602449 | inhibition, % at 10 µM | 360,000 tested, 1.4% active | isolated mouse mitochondria, Ca2+ swelling absorbance, 30 min;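 active = inhibition of 50% or more, scaled per plate between neutral and stimulator controls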;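 also: 0% = DMSO wells given calcium and 100% = 1 mM EGTA wells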
SKKanGAS inh: inhibitors of SKKanGAS S. pyogenes growth in kanamycin (SK-promoter or general growth effect); BacTiter-Glo, 6 h; inhibition, % at 7.5 µM; 300,000 tested, 1.3% active;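 active = mean replicate score, as percent of positive control median, at least 50; inconclusive = mean below 50 but one replicate at or above 50; inactive = mean and every replicate below 50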;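 also: strain carries kanamycin resistance gene driven by streptokinase promoter and grows in 40 µg/ml kanamycin; loss of luminescence reflects streptokinase promoter inhibition or plain growth inhibition; 0% = median of DMSO wells and 100% = positive control at its reference dose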
Calb FLC: C. albicans growth modulation with fluconazole; C. albicans CaCi-2 (fluconazole-resistant clinical isolate) + fluconazole, Alamar Blue growth, 48 h; growth inhibition, % (no concentration beside the values); 300,000 tested, 0.57% active; AID 1979;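 active = growth inhibition above about 58% in most replicates, limit read from the data, passing the limit was not always enough; inconclusive = exactly half the replicates above a set limit; inactive = most replicates below a set limit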;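 also: all wells also contain fluconazole at 8 µg/ml as a sub-toxic cotreatment; 0% = median of DMSO wells and 100% = median of geldanamycin control wells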
Starred values were filed as active, the others as inactive; u = inconclusive; x = no result given.

SMILES | CSC inhib | Beta cell apopt | Mdm2 MdmX PPI | MPTP inh | SKKanGAS inh | Calb FLC
O=[N+]([O-])c1cccc(-c2csc(Nc3ccccc3)n2)c1 | 94* | 10 | -80 | 3 | x | -29
Cc1cccc(NC2(C(F)(F)F)N=C(c3ccccc3)NC2=O)n1 (configuration not stated) | -11 | 2 | 9 | -2 | 1 | 3
O=C(O)CCn1cc(/C=C2/NC(=S)N(c3ccccc3)C2=O)c(-c2ccccc2)n1 | -9 | -9 | 0 | -1 | 3 | 7
c1ccc2c(c1)OCC(c1nnc3sc(-c4ccc5c(c4)OCO5)nn13)O2 (configuration not stated) | 8 | -3 | -11 | -1 | -9 | -5
CCn1c2c(c(=N)c3c1CCC3)CCC2 | 9 | -2 | 3 | 1 | -3 | -9
Cc1cc(NCc2ccccc2)n2ncc(-c3ccccc3)c2n1 | 48 | 1 | -27 | -1 | 11 | 11
CCOC(=O)CSc1ncnc2c1c(-c1ccccc1)cn2-c1ccc(OC)cc1 | -6 | 6 | 8 | 0 | 12 | 10
CC1(C(=O)NS(=O)(=O)c2ccccc2Cl)CCN1C(=O)CC(c1ccccc1)c1ccccc1 (configuration not stated) | x | x | x | -1 | x | x
CC1(C)Cc2c(cnn2-c2ccccc2)-c2c1c1ccccc1n2CC(O)CCl (configuration not stated) | 10 | -3 | 16 | 0 | 64* | 23
CCOC(=O)c1c(-c2ccccc2)csc1NC(=O)c1cc(-c2ccccc2OC)on1 | 3 | 5 | -2 | 4 | -6 | -20
CN(CC(=O)Nc1ccc2c(c1)OCO2)CC(=O)Nc1ccc(F)c(F)c1F | -15 | 3 | -12 | 0 | x | x
CC(=O)c1ccc(NC(=S)NCc2cccnc2)cc1 | 20 | 100* | 11 | -1 | -2 | 6
COc1ccc(/C=N/OCC(=O)Nc2nc3ccccc3s2)cc1 | x | -1 | 5 | 0 | -8 | 108*
O=c1c2c(nc3n1CCCCC3)-c1ccccc1CC21CCCC1 | 93* | -6 | -12 | -1 | 34 | -20
Nc1nc(-c2ccccc2)c(N=Nc2ccccc2Cl)s1 | -6 | 5 | 27 | 12 | -6 | 101*
CCOC(=O)c1ccc(-c2ccc3c(=O)c4ccccc4n(C)c3c2)cc1F | -1 | 5 | 21 | 2 | 65* | -16
CC(C)(C)c1nnc(NC(=O)CCS(=O)(=O)c2ccccc2)s1 | 0 | x | 26 | 2 | 3 | 93*
Cc1nn(C(=O)c2cccnc2)c(C)c1Sc1ccc(Br)cc1 | -1 | -16 | 14 | 7 | 63* | 0
O=C(NCC1CCCO1)c1cc2c(=O)[nH]c3ccccc3c2s1 (configuration not stated) | -9 | 0 | 1 | -2 | x | 9
CC(=O)Oc1cc2c3c(c1)/C(=C1/SC(=S)NC1=O)C(=O)N3C(C)(C)C=C2C | 16 | 12 | 10 | 42 | 82* | 1
OC(c1ccc(OCc2ccccc2)cc1)c1nnc(-c2ccccc2)o1 (configuration not stated) | 8 | -3 | 15 | 15 | 57* | -17
Cc1cccc(NCC(=O)N/N=C\c2cccc(Oc3ccccc3)c2)c1 | 29 | 1 | 18 | 10 | 58* | -6
Cc1ccccc1NC(=O)c1cccc(NC(=O)c2c(C(=O)O)cccc2[N+](=O)[O-])c1 | -6 | -6 | 21 | 2 | -6 | 3
COc1ccc(CN(C)S(=O)(=O)c2nnc(NC(=O)c3cccc(F)c3)s2)cc1OC | 18 | 16 | 24 | 7 | 60* | 11
CCS(=O)(=O)N1Cc2ccccc2CC1C(=O)Nc1nnc(SCc2ccc(F)cc2)s1 (configuration not stated) | 16 | 4 | 11 | 22 | 54* | -2
SMILES | CSC inhib | Beta cell apopt | Mdm2 MdmX PPI | MPTP inh | SKKanGAS inh | Calb FLC
CC1CCc2sc(C(=O)NC3CCN(Cc4ccccc4)CC3)cc2C1 (configuration not stated) | 29 | 1 | 33 | 1 | x | x
O=C1c2cccc3c(N4CCCCC4)ccc(c23)C(=O)N1c1ccccn1 | -3 | 4 | 3 | 0 | 3 | 2
CC(CCC(C)C(C)(C)C)[C@@H]1CC[C@H]2C3C[C@H](OS(O)(=S)=S)[C@H]4C[C@H](OS(O)(=S)=S)[C@@H](OS(O)(=S)=S)C[C@]4(C)[C@H]3CC[C@]12C (some centres not stated) (tested in a mixture with another compound) | 98* | -1 | -18 | -12 | x | x
CCN1C(=O)C(CC(=O)Nc2ccc(F)cc2)N(CCCN2CCN(c3ccc(F)cc3)CC2)C1=S (configuration not stated) | 105* | -3 | 25 | 3 | 4 | -2
COc1ccc(NC(=O)c2cccc([N+](=O)[O-])c2)cc1 | -10 | 3 | -22 | 2 | 6 | -8
CC(C)(C)NC(=O)CSc1nc(-c2ccccc2)cc(=O)[nH]1 | -12 | -5 | 13 | 1 | -6 | 14
Cc1ccc(-c2nc(CSCC(=O)N3CCCC3)c(C)o2)cc1 | -4 | -4 | 14 | 2 | -7 | 29
COc1cccc(-c2nc(NC(C)C)c3ccccc3n2)c1O | 37 | x | 31 | 33 | 5 | 86*
O=C(COc1cc(Cl)c(Cl)cc1Cl)Nc1cccc(O)c1 | 8 | -7 | 14 | 3 | -7 | 1
CC(C)(CO)CN1CCC(n2nccc2NC(=O)C2CCOC2)CC1 (configuration not stated) | x | x | x | -4 | x | x
CCN(CC)CC(=O)Nc1ccc(Oc2ccc(NC(=O)CN(CC)CC)cc2)cc1 | -3 | x | 33 | -1 | 2 | -3
CC(C)N1CC(O)=C(c2nc3ccccc3[nH]2)C1=N | 0 | -1 | 1 | -3 | -3 | 0
CN1CCN(C(=O)c2cccc(-c3cnc4cnc(-c5ccccc5Oc5ccccc5)cn34)c2)CC1 | x | x | x | 1 | x | x
COc1ccc(NC(=O)CSc2nc(O)cc(=O)n2-c2ccc(OC)cc2)cc1 | -7 | -5 | -30 | 0 | 54* | -6
CSc1nnc(NC(=O)c2cccc(S(=O)(=O)N3CCOCC3)c2)s1 | -5 | -6 | 6 | -1 | 14 | -1
O=C(COc1ccccc1)NC1C(=O)N2C(C(=O)O)=C(Cl)CSC12 (configuration not stated) | -22 | 1 | -31 | 2 | 102* | -1
C=CCn1c(O)c(N=Nc2ccccc2O)c2ccccc21 | 96* | -4 | 30 | 3 | x | x
O=C(CN(Cc1cccs1)S(=O)(=O)c1ccc(S(=O)(=O)NC2CCCCC2)cc1)Nc1ccccc1 | 58 | 38 | 3 | 21 | 21 | -1
COc1cc([N+](=O)[O-])cc(/C=N/NC(=O)C(O)(c2ccccc2)c2ccccc2)c1O | 13 | x | 27 | 3 | 98* | -10
Cc1ccc(C)c(OCCCCN2CCNCC2)c1C | 129* | 2 | -23 | 1 | -15 | -17
Cc1ccc(-c2csc(-c3c[nH]c4ccccc34)n2)c(C)c1 | 99* | 1 | -13 | 4 | 92* | -21
CCOc1cc(C2NN=C(c3ccc(C)cc3)S2)ccc1O (configuration not stated) | 105* | 0 | x | -1 | x | x
CCCOc1ccc(-c2nc(OC)c3ccccc3n2)cc1 | 26 | 6 | 19 | 4 | 56* | 21
CC(=O)N(Cc1ccc(F)cc1)C1=C(NCc2ccccc2)C(=O)c2ccccc2C1=O | x | x | x | 1 | 26 | 89*
